FLuc counter: qHTS profiling assay for firefly luciferase inhibitor/activator using purifed enzyme and Km concentrations of substrates (counterscreen for miR-21 project). Potency, µM (highest dose often 57.5 µM), usual class: inhibitors. Luciferin 4-monooxygenase (Photinus pyralis), P08659. purified FLuc, Km substrates, luminescence inhibition. 6.9% of 360,000 active; further: nearly all actives have a fitted effect of over 55% in size
Target sequence (P08659 whole entry, looked up): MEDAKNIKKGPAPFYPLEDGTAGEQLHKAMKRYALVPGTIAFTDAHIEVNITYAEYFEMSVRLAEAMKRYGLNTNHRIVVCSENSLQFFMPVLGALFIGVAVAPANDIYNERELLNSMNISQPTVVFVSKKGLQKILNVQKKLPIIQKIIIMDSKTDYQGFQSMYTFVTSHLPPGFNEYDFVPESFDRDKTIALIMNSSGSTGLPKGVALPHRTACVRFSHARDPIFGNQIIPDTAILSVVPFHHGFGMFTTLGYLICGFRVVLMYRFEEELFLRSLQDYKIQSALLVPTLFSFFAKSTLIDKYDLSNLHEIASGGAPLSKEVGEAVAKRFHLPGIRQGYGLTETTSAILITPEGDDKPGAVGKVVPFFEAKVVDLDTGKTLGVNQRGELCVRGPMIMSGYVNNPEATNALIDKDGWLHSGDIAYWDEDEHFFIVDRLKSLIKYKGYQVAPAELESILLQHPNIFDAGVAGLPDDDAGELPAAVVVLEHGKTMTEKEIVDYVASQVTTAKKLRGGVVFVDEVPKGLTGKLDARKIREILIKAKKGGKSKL
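Purified P. pyralis luciferase (10nM final) with 10uM D-luciferin and 10uM ATP (Km levels) in 50mM Tris acetate pH 7.5, 10mM Mg acetate, 0.01% Tween-20, 0.05% BSA; qHTS 6-point titration, ~60 µM downward; luminescence read.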
SMN2 splice enh: qHTS Assay for Enhancers of SMN2 Splice Variant Expression. HEK293 SMN2-luciferase splicing reporter, luminescence, 30-36 h. Potency, µM (series often up to 46.1 µM), hits mostly activators. 2.8% of 210,000 active; further: nearly all actives have a fitted effect of over 55% in size
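HEK293 cells carry an SMN2 […]–luciferase reporter in which exon 7 inclusion puts luciferase in frame. Cells were plated 10-12 h before compound addition, then incubated 30-36 h at 37C. ONE-Glo luminescence was read; sodium butyrate at 4.5 mM final served as control.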
NPC1 prom act: qHTS Assay for NPC1 Promoter Activators | Huh7 NPC1 promoter luciferase reporter, 24 h | Potency, µM (titrated, usually from 9.22 µM), usual class: activators | 2.4% of 320,000 active | AID 485313, 2010; further: nearly all actives have a fitted effect of over 60% in size
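Huh7 reporter cells (NPC1 promoter driving luciferase) are dosed with compound for 24 h at 37 °C, 5% CO2; luciferase detection reagent is then added and luminescence measured after 10 min at ambient temperature.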
Rab9 promoter act: qHTS Assay for Rab9 Promoter Activators; 2.8% of 320,000 active; Huh7 Rab9 promoter-luciferase reporter, luminescence, 24 h; Potency, µM (top dose mostly 9.22 µM), most hits filed as activators; further: nearly all actives have a fitted effect of over 60% in size
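Luminescence from Amplite-detected luciferase (10 minutes, ambient) reports Rab9 promoter activation. Before that, stable Rab9-luciferase Huh7 cells (1500/well, reduced-serum OP-MEM I plus 10% FBS) were exposed to compound for 24 hours at 37C.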
ELG1 genotoxic: qHTS screen for small molecules that induce genotoxicity in human embryonic kidney (HEK293T) cells expressing luciferase-tagged ELG1 | 1.3% of 330,000 active | HEK293T ELG1-luciferase reporter, luminescence, 16 h | Potency, µM (doses to about 46 µM), actives largely listed as activators; further: nearly all actives have a fitted effect of over 60% in size
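Luminescence read-out: rising ELG1-luciferase signal, reflecting elevated ELG1 protein under genetic stress, flags genotoxic compounds. Cells were treated for 16 hr at 37 °C before ONE-Glo detection.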
Large screens that a line does not name were inactive. Rows were chosen to be rich in hits. Some 7.4% of all compounds tested hit in one or more screens of this group. The call rests on the fitted dose curve; in most records, active means well fitted curve in the direction sought with a large enough effect; inconclusive means small, poorly fitted or top-dose-only effect, or another doubt; inactive means no such curve, though single readings can be large; an effect the other way counts as inactive or inconclusive.

Oc1ccccc1N=Cc1c(O)ccc2ccccc12	FLuc counter 13µM (no result: SMN2 splice enh)
Cc1cccc2nc(-c3cccc(NC(=O)c4ccc(Cl)cc4)c3)cn12	FLuc counter 6.01µM
Cc1noc(NS(=O)(=O)c2ccc(NC(=O)/C=C/c3ccc(Br)cc3)cc2)c1C	FLuc counter inconclusive (no result: SMN2 splice enh)
COc1ccc(OC)c(-c2noc(N3CCN(c4ccc(Cl)cc4)CC3)n2)c1	none (no result: SMN2 splice enh, NPC1 prom act, Rab9 promoter act, ELG1 genotoxic)
Cc1nn(C)c(C)c1S(=O)(=O)NC1CCCC1	none
O=C(Nc1cccc2cccnc12)c1ccc2c(c1)OCCO2	FLuc counter 12µM, Rab9 promoter act inconclusive, ELG1 genotoxic inconclusive
CN(Cc1ccccc1)C(=O)C1CCN(S(=O)(=O)Cc2ccccc2)CC1	none (no result: SMN2 splice enh, NPC1 prom act, Rab9 promoter act, ELG1 genotoxic)
CCOc1ccc(C(=O)/C=C/c2cn(CN3CCN(C)CC3)c3ccccc23)cc1	FLuc counter 17µM
CCc1nnc(NC(=O)c2cc(Cl)ccn2)s1	FLuc counter 15µM, NPC1 prom act 2.2µM, Rab9 promoter act 2.5µM, ELG1 genotoxic 16µM (no result: SMN2 splice enh)
O=C(CCS(=O)(=O)c1ccc(Br)cc1)NCc1ccc(F)cc1	none (no result: SMN2 splice enh)
COc1ccccc1OCC(=O)Nc1ccc2c(c1)OCO2	FLuc counter 15µM, NPC1 prom act inconclusive (no result: SMN2 splice enh)
CCCSc1nc(SCC(=O)NCc2ccccc2)c2c3c(sc2n1)COC(C)(C)C3	none
Cc1noc(NS(=O)(=O)c2ccc(N/C=C\C(=O)c3ccc(Br)cc3)cc2)c1C	FLuc counter 27µM (no result: SMN2 splice enh)
O=C(Nc1ccc(F)cc1)c1ccc2nc[nH]c2c1	FLuc counter inconclusive, SMN2 splice enh inconclusive
COc1cc2c(C#N)c(N3CCOCC3)nc(N)c2c(N)n1	FLuc counter inconclusive
COC(=O)c1cccc(NC(=O)c2nsc3ccccc23)c1	FLuc counter 0.953µM, SMN2 splice enh inconclusive (no result: NPC1 prom act, Rab9 promoter act, ELG1 genotoxic)
Cc1nc(Nc2ccccc2)sc1C(=O)c1ccccc1	FLuc counter 21µM, NPC1 prom act inconclusive, Rab9 promoter act 3.5µM (no result: SMN2 splice enh)
c1ccc2c(c1)NC1(CCCCCC1)n1c-2nc2ccccc21	FLuc counter 13.5µM, SMN2 splice enh 10µM, NPC1 prom act inconclusive, Rab9 promoter act 3.16µM, ELG1 genotoxic 3.98µM
COc1ccc(/C=N/NC(=O)c2ccc3c(c2)OCO3)cc1	FLuc counter 5.4µM (no result: SMN2 splice enh)
Cc1cc(C(=O)CN2C(=O)c3cccc(N)c3C2=O)c(C)n1Cc1cccs1	FLuc counter 1.1µM, SMN2 splice enh 8.9µM, NPC1 prom act 1.3µM, Rab9 promoter act 1.1µM, ELG1 genotoxic 2.9µM
Cc1cc(C(=O)CN2C(=O)NC3(CCCCC3)C2=O)c(C)n1Cc1ccc2c(c1)OCO2	FLuc counter inconclusive
O=C(NNC(=O)c1ccccc1Cl)c1ccncc1	none
Cc1cccc(CN2CCC(CNC(=O)CCNC(=O)Cn3ccc4ccccc4c3=O)CC2)c1	none
COc1ccc(-c2oc3ncn4nc(COc5ccc(Cl)cc5)nc4c3c2-c2ccc(OC)cc2)cc1	none (no result: NPC1 prom act, Rab9 promoter act, ELG1 genotoxic)
Cc1cc(N/N=C/c2cccc(Cl)c2)nc(NCc2ccccc2)n1	FLuc counter inconclusive
COCCn1c(SCC(=O)c2cc(C)n(C)c2C)nc2ccccc2c1=O	FLuc counter inconclusive
O=C(N/N=C/c1cccc([N+](=O)[O-])c1)c1cc2c(ccc3ccccc32)o1	NPC1 prom act inconclusive
O=C(CSc1nnc2ccccn12)c1ccc(OC(F)F)cc1OC(F)F	none
COCCn1c(C)cc(C(=O)CSc2nc(C)c(C)c(C)n2)c1C	none
C=CCn1cccc(C(=O)Nc2ccc(C)cc2)c1=O	FLuc counter 10.7µM, NPC1 prom act 4.47µM, Rab9 promoter act 2.82µM, ELG1 genotoxic inconclusive (no result: SMN2 splice enh)
c1csc(-c2nc(N3CCCCC3)no2)c1	FLuc counter 6.7µM, NPC1 prom act 2.2µM, Rab9 promoter act 1.6µM, ELG1 genotoxic 15µM (no result: SMN2 splice enh)
Cc1cccc(-n2c(=O)c3c(c4cc(C)ccc4n3C)n(CC(=O)Nc3ccc(C)c(C)c3)c2=O)c1	none (no result: SMN2 splice enh, NPC1 prom act, Rab9 promoter act, ELG1 genotoxic)
CSc1ccc(S(=O)(=O)N2CCC(C(=O)NC3CC3)CC2)cc1	none (no result: SMN2 splice enh)

Compound activity from PubChem BioAssay.
